Hits are enriched below; roughly 0.54% of the tested compounds scored in any of these assays.
TDP1 block – inhibitors of human tyrosyl-DNA phosphodiesterase TDP1. Potency, µM (top dose mostly 130 µM), actives largely listed as inhibitors. actives 0.28% (n = 350,000). recombinant TDP1, AlphaScreen DNA substrate cleavage. Q9NUW8; further: nearly all actives have a fitted effect of over 40% in size
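Here, a 5' biotin and 3' phosphotyrosine-FITC DNA oligonucleotide reports Tdp1 activity: intact substrate bridges AlphaScreen beads, while cleavage leaves a 3' phosphate and drops signal. All incubations at room temperature.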
EPAC1 antagonist – EPAC1 (human) antagonism; O95398; EPAC1 GEF assay, Rap1b-BODIPY-GDP exchange fluorescence; Potency, µM (series often up to 115 µM), hits mostly inhibitors; actives 0.14% (n = 360,000); AID 720709; further: nearly all actives have a fitted effect of over 50% in size
EPAC1 agonist – EPAC1 (human) agonism; AID 720707; Potency, µM (top dose mostly 154 µM), usual class: activators; O95398; actives 0.073% (n = 360,000); EPAC1 agonist qHTS, biochemical assay; response scale: 100% = response to 6.5 mM cAMP; further: nearly all actives have a fitted effect of over 60% in size
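Normalized to 6.5 mM cAMP, activity reflects EPAC1-catalysed release of BODIPY-GDP from Rap1B, followed kinetically over 30 min at 480 nm excitation, 540 nm emission. Reaction contained 100 nM EPAC1, 250 nM Rap1B-BODIPY-GDP, 50 uM GDP.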
EPAC2 ag – activates human EPAC2 exchange factor; Q8WZA2; EPAC2 activation, biochemical qHTS; response scale: 100% = 6.5 mM cAMP response; Potency, µM (top dose mostly 154 µM), most hits filed as activators; actives 0.079% (n = 360,000); AID 720711; further: nearly all actives have a fitted effect of over 50% in size
Target sequence (Q8WZA2 whole entry, looked up): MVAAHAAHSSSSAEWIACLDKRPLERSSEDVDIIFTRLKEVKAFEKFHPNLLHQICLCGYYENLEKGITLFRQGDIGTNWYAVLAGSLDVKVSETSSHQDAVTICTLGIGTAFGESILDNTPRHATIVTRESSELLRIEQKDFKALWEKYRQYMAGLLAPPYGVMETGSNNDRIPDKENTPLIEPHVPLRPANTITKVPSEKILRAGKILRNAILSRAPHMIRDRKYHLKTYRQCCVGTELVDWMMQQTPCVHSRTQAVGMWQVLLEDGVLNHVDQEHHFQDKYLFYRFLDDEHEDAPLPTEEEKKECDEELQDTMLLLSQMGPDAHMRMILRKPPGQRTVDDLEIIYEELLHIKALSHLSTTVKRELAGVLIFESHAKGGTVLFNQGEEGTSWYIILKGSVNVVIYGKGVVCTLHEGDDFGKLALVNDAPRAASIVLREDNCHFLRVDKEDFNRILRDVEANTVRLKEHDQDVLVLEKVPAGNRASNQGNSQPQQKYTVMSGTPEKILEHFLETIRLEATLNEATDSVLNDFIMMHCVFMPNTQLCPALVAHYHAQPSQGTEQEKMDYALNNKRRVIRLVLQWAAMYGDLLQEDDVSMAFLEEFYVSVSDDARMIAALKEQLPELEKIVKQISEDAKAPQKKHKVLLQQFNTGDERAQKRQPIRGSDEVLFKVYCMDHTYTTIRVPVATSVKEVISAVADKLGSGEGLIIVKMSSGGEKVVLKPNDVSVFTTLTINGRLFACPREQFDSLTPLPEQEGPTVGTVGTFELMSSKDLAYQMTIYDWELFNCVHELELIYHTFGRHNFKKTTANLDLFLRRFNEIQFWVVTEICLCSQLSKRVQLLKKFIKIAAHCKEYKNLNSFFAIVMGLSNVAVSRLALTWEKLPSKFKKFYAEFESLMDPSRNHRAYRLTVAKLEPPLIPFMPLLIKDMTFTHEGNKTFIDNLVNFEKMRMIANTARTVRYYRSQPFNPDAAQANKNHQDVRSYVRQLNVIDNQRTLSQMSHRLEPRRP
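Readout is BODIPY fluorescence (480 nm excitation, 540 nm emission), which falls as labeled GDP is exchanged off Rap1B. EPAC2 at 100 nM acted on 250 nM RAP1B-BODIPY-GDP with 50 uM GDP present.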
EPAC2 antagonist – antagonists of human EPAC2 | Q8WZA2 | EPAC2 GEF exchange of Rap1B-BODIPY-GDP, fluorescence | Potency, µM (titrated, usually from 114 µM), hits mostly inhibitors | actives 0.18% (n = 360,000); further: nearly all actives have a fitted effect of over 45% in size
ERG Ets-DNA blk – ERG Ets/DNA interaction inhibition; fluorescence polarization, His-ERG Ets domain / labelled DNA; AID 624246; actives 0.028% (n = 370,000); Potency, µM (highest dose often 76.9 µM), most hits filed as inhibitors; active means well fitted inhibition curve with a large enough effect in the polarisation, with a control signal flat; inconclusive means small, poorly fitted or top-dose-only effect, or effect the other way, or a change in a side signal; inactive means no such curve, though single readings can be large or run the other way; the % refers to the polarisation;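 further: polarization taken with two DNA probes labelled with fluorescein and Texas red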
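His-tagged ERG Ets domain (1 uM in the protein solution; 300mM KCl, 50mM Tris-HCl, 1mM EDTA, 1mM DTT, pH 7.5) received compound, then a probe mix of 5 nM fluorescein-DNA and 100nM Texas-615-DNA. Fluorescence polarization was read for both dyes.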
A number is an active result; 0 = inactive; ? = inconclusive; - = not tested or not shown; ! = a repeat was not active; [ ] = remark or other dose. Unless noted, the call rests on the fitted dose curve; in most records, active means well fitted curve in the direction sought with a large enough effect; inconclusive means small, poorly fitted or top-dose-only effect, or another doubt; inactive means no such curve, though single readings can be large; an effect the other way counts as inactive or inconclusive.

SMILES	TDP1 block	EPAC1 antagonist	EPAC1 agonist	EPAC2 ag	EPAC2 antagonist	ERG Ets-DNA blk
CCN(CC)C(=O)CSc1nnc(-c2cccs2)n1Cc1ccco1	0	0	0	10µM	0	0
COc1ccc2c(=O)c3c(=O)n(Cc4ccco4)c(-c4ccco4)nc3oc2c1	44.7µM	0	0	0	0	0
Cc1ccc(NC(=O)c2ccc3nc[nH]c3c2)c(O)c1	0	0	0	0	0	0
COC(=O)c1ccc(OCCOc2ccccc2C)cc1	79µM	0	0	0	0	0
COc1cc(/C=C(\C#N)C(=O)Nc2ccc(C(=O)O)cc2)ccc1OC(=O)c1cccc(F)c1	50.1µM	0	0	0	0	0
O=C(CNC(=O)c1ccc2n[nH]nc2c1)OC(C(=O)Nc1cc(C(F)(F)F)ccc1Cl)c1ccccc1 (configuration not stated)	0	-	-	-	-	-
COc1ccccc1NS(=O)(=O)c1ccc(OC)c(OC)c1	0	0	0	0	0	0
NS(=O)(=O)c1ccc(NCCCn2ccnc2)c([N+](=O)[O-])c1	0	0	0	0	0	0
O=C(OCc1c(F)cccc1Cl)c1cnc(Cl)c(Cl)c1	-	0	0	0	0	0
Cc1ccc(NS(=O)(=O)c2ccc3c(c2)N(C)C(=O)CO3)cc1C	0	-	-	-	-	-
Cc1ccc(-n2ncc3c2CC(C)(C)CC3NC(=O)CCc2cccnc2)cc1 (configuration not stated)	0	0	0	0	0	0
COc1ccc(CCC(=O)Nc2c(-c3ccc(N(C)C)cc3)[nH][nH]c2=O)cc1	-	50µM	0	?	0	-
CC1=CC(C)(C)N2C(=O)C(=Nc3ccc(O)cc3)c3cccc1c32	0	79µM	0	0	?	?
O=c1cc(-c2ccsc2)oc2cc(-c3ccc4c(c3)OCO4)ccc12	7.08µM	0	0	0	0	0
NNc1ccccc1C(F)(F)F	50.1µM	0	0	0	0	0
Cc1ccc(-c2[nH]ncc2CNCc2ccc(CN(C)C)cc2)cc1	0	-	-	-	-	-
COCC(=O)Oc1c(Sc2ccccc2[N+](=O)[O-])c(C)nn1C(C)(C)C	0	0	0	0	56.2µM	0
CC(C)(C)c1ccccc1Nc1nc(C#N)nc(NC2CCCC2)n1	0	-	-	-	-	-
Nc1ccc(C(=O)Nc2ccc(Nc3ccncc3)cc2)cc1	0	0	0	0	0	0
CCC(CC)C(=O)Oc1c(Sc2ccccc2[N+](=O)[O-])c(C)nn1C(C)(C)C	0	0	0	0	0	0
CCN(C(=O)COC(=O)/C=C/c1ccco1)C1CCCCC1	20µM	0	0	0	0	0[15.4 µM]
CC1(Cc2cccc(F)c2)C(=O)Nc2ccc(-c3cccnc3)cc21 (configuration not stated)	-	0	0	0	?	-
COc1cccc(C2c3c(ncn(-c4ccccc4Br)c3=N)Oc3ccc4ccccc4c32)c1 (configuration not stated)	0	-	-	-	-	-
CC1CCN2c3ccccc3CC3(C(=O)OC(C)(C)OC3=O)C2C1 (configuration not stated)	0	-	-	-	-	-
COc1ccc(C2c3ccc(OCc4ccccc4)cc3Oc3ncn(CCN4CCOCC4)c(=N)c32)cc1OC (configuration not stated)	0	-	-	-	-	-
SMILES	TDP1 block	EPAC1 antagonist	EPAC1 agonist	EPAC2 ag	EPAC2 antagonist	ERG Ets-DNA blk
COc1ccc(CCn2c3c(c(=O)[nH]c2=S)CN(c2ccccc2)CN3)cc1OC	0	-	-	-	-	-
O=[N+]([O-])c1cc2ccccc2c(O)c1O	-	?	0	0	0	-
CCn1c(=O)c(C(=O)Nc2ccccc2S(N)(=O)=O)c(O)c2ccccc21	0	56.2µM	0	0	0	0
CCCCC/C=C/C=C1/C(=O)C=C[C@@H]1C/C=C\CCCC(=O)O	18µM!	-	-	-	-	-
Cc1ccc(Cl)c2sc(N3CCN(C(=O)c4ccco4)CC3)nc12	0	0	100µM	0	0	0
Cc1ccc2nc(N3C(=O)C(O)=C(C(=O)c4ccc(C)o4)C3c3cccc(O)c3)sc2c1 (configuration not stated)	0	50µM	0	0	0	0
Cn1c(O)c(N=NC(=O)c2ccccc2O)c2ccccc21	?	31.6µM	0	0	0	0
CCCn1c(SCC(=O)NC(=O)NCc2ccco2)n[nH]c1=O	44.7µM	-	-	-	-	-
Cc1ccc(-n2nc3c(N4CCC(C(=O)NCc5cccc(F)c5)CC4)nnc(C)c3c2C)cc1	40µM	0	0	0	0	0
COc1cc(/C=C2\SC(=S)N(NS(=O)(=O)c3ccc(C)cc3)C2=O)cc(OC)c1OC	-	79µM	0	0	50µM	0
Cc1ccc(N2C(=O)c3cccc4c(C(=O)O)ccc(c34)C2=O)cc1	0	-	-	-	-	-
O=[N+]([O-])c1cccn2cc(-c3ccc(Br)cc3)nc12	40µM	0	0	0	0	0
COc1ccc(C2NC(c3ccc4c(c3)OCO4)=CC(c3ccccc3O)N2)cc1OC (configuration not stated)	0	-	-	-	-	-
O=c1nc2s/c(=C\c3ccc(-c4ccccc4[N+](=O)[O-])o3)c(=O)n2nc1-c1ccccc1	0	0	112µM	70.8µM	0	0
C[n+]1cc(C(O)(c2ccccc2)c2ccccc2)n2ccccc21	0	-	-	-	-	-
N=C1/C(=C\c2coc3ccccc3c2=O)C(=O)N=C2SC(c3ccncc3)=NN12	-	0	100µM	63µM	0	0
COc1ccc(CCn2c(O)cc3nn(-c4nc5ccccc5s4)c(=O)c-3c2C)cc1	-	50µM	0	0	0	0
CCOc1ccc(NC(=O)CN(C)C(=O)c2cc(C3CC3)nn2-c2ccccc2)cc1OCC	0	0	32µM	0	0	0
CC(C)(C)OC(=O)Cc1nnc(CNC(=O)c2ccccc2)s1	0	-	-	-	-	-
CC(=O)c1nnn(-c2nc(C#N)nc(N3CCOCC3)n2)c1C	0	-	-	-	-	-
Cc1ccc2oc(=O)c(/C=C(\O)c3ccco3)nc2c1	0	0	0	100µM	0	0
O=C(c1ccccc1)N1CCN(c2nc(-c3cccs3)nc3ccccc23)CC1	0	-	-	-	-	-
Cn1c(=S)[nH]c(=O)c2ncc(=O)[nH]c21	0	0	0	0	0	14µM
Nc1ncnc2c1nc(Cl)n2[C@@H]1O[C@H](CO)[C@@H](O)[C@@H]1O	0	-	-	-	-	-
CC(C)CSC1=NSC2=NC(=O)/C(=C\c3coc4ccccc4c3=O)C(=N)N12	0	0	0	?	0	0

Compound activity deposited in PubChem by National Center for Advancing Translational Sciences (NCATS).
